The labels stand for the following.
B1: ENSMUSG00000058297.302|Spock2|29:34 (ssRNA)
RNA: GGGAGUUCUACAGUCCGACGAUCGCUUCGAUAUCCGCAUGCUAAUGCCCAGGAAGAGUGAGGGCAGCCCCCACACACGUGGAAGAGGCUGGGCAGCUAGCUACUGGGGACCUUGUGCUGAGGCUUCCAGGACAAAGCCCCAGUCUGGCUCUCCCCCAGCCUCUCAGGGGCACUGGCUGGUCACAUCCACUGAGUAUUGAUCGGUUGGACUUUAGGGAAGAGCCUCCUCCUUCCCAUUCCUUUCUGCCACCCUGGAAUGGCCACCUUAAUCGUCAUCUCCUCGGGGGGAAUACGGAAAUGUCACCUCUUGCGGUCGCACUAGUGUGGAAUUCUCGGGUGUCAAGG
B2: ENSMUSG00000042529.387|Kcnj12 (ssRNA)
RNA: GGGAGUUCUACAGUCCGACGAUCGCUUCGAUAUCCGCAUGCUACUGGUCAGGCUGGAUGCUGGCCACAGACAUGAUCAGUCCGACUUGAGUCCCUGCCCUGCCCUGGUUAUGCAGGCUGUACGACGCAGUGUGCAUCAGUCUGAGGAGUCUGGUGGUAAGUAAGCCUCUGCAGCAGACCCUGUCGGAGGCCAUGGGGGCGUGUGUGUGUGUGUGUGUGUGUGUGUGUGUGUGUGUGUGUGUGUGUGUGUGUGAACAUGUGUGAGGGUGUGGAGGUCCCAGGGUGUGUGUAUGUGAAUGUCAGUCUCUUGCGGUCGCACUAGUGUGGAAUUCUCGGGUGUCAAGG
B3: ENSMUSG00000042529.386|Kcnj12 (ssRNA)
RNA: GGGAGUUCUACAGUCCGACGAUCGCUUCGAUAUCCGCAUGCUACCUGAACUGGUCAGGCUGGAUGCUGGCCACAGACAUGAUCAGUCCGACUUGAGUCCCUGCCCUGCCCUGGUUAUGCAGGCUGUACGACGCAGUGUGCAUCAGUCUGAGGAGUCUGGUGGUAAGUAAGCCUCUGCAGCAGACCCUGUCGGAGGCCAUGGGGGCGUGUGUGUGUGUGUGUGUGUGUGUGUGUGUGUGUGUGUGUGUGUGUGUGUGUGAACAUGUGUGAGGGUGUGGAGGUCCCAGGGUGUGUGUAUGUGAAUCUCUUGCGGUCGCACUAGUGUGGAAUUCUCGGGUGUCAAGG
B4: ENSMUSG00000042529.397|Kcnj12 (ssRNA)
RNA: GGGAGUUCUACAGUCCGACGAUCGCUUCGAUAUCCGCAUGCUACUGGUUAUGCAGGCUGUACGACGCAGUGUGCAUCAGUCUGAGGAGUCUGGUGGUAAGUAAGCCUCUGCAGCAGACCCUGUCGGAGGCCAUGGGGGCGUGUGUGUGUGUGUGUGUGUGUGUGUGUGUGUGUGUGUGUGUGUGUGUGUGUGAACAUGUGUGAGGGUGUGGAGGUCCCAGGGUGUGUGUAUGUGAAUGUCAGUGGCUUGGGUGCUGUGUGGAGAGAGAGAGAGAGAGAGAGAGAGAGAGAGAGAGAGAGAGAGCUCUUGCGGUCGCACUAGUGUGGAAUUCUCGGGUGUCAAGG
B5: ENSMUSG00000042529.388|Kcnj12 (ssRNA)
RNA: GGGAGUUCUACAGUCCGACGAUCGCUUCGAUAUCCGCAUGCUAAGGCUGGAUGCUGGCCACAGACAUGAUCAGUCCGACUUGAGUCCCUGCCCUGCCCUGGUUAUGCAGGCUGUACGACGCAGUGUGCAUCAGUCUGAGGAGUCUGGUGGUAAGUAAGCCUCUGCAGCAGACCCUGUCGGAGGCCAUGGGGGCGUGUGUGUGUGUGUGUGUGUGUGUGUGUGUGUGUGUGUGUGUGUGUGUGUGUGAACAUGUGUGAGGGUGUGGAGGUCCCAGGGUGUGUGUAUGUGAAUGUCAGUGGCUUGCUCUUGCGGUCGCACUAGUGUGGAAUUCUCGGGUGUCAAGG
B6: ENSMUSG00000022095.3|Fam160b2|123:127 (ssRNA)
RNA: GGGAGUUCUACAGUCCGACGAUCGCUUCGAUAUCCGCAUGCUAAAGGAGCUGGCUGCCAUUGCGUUUGUCAAGUUUCCCCCACACGGUCCUUACCUGAACUUCUCUCCACCUCCAGAAGGGCAAGUCUGAGCCAGGAGCAUGACGGGUGGGGGAAGAUUCCUGCCACACAACUUCUGCCCACGGGCAGUCUCCUGCCUGGCCAUGCUGCCACUCUGUCCUCCAUGCCGGGGACUUCAGCUGCAGGACACCUCACCUGUUGACCCCACGAGCUGAGGUUUCAAGGAGGUGCUGGCUCCUAAGGCCUCUUGCGGUCGCACUAGUGUGGAAUUCUCGGGUGUCAAGG
B7: ENSMUSG00000004113.146|Cacna1b|6:10;184:188;241:245;249:253 (ssRNA)
RNA: GGGAGUUCUACAGUCCGACGAUCGCUUCGAUAUCCGCAUGCUACACAUCAUACUAGAGAUGCGCUCAAGGGCCUGCCUUUCACCUACACUGUCACCAUAACAGGGACCAAAUCUGGAGGAUGUCCUUGCUGUUGAUUCUGGUUUUCAGUCACAACACUUUCACUGUUUGUCAUUUCUAUGUAGUUGAUCUAGAAAAAGCAGAAAUCAAAACAGGAAAGGAAAUGUUACACAAACUUUAAAAAAAAAGUCAACAUGUAGGAAGGUCUCCAUUUUGCAUUGUUUCACACACUUCAUACCAAUGUUCUCUUGCGGUCGCACUAGUGUGGAAUUCUCGGGUGUCAAGG
B8: ENSMUSG00000031028.47|Tub (ssRNA)
RNA: GGGAGUUCUACAGUCCGACGAUCGCUUCGAUAUCCGCAUGCUACUGAAGCAGGGGGGACAGCAAAUGGGUAUGACAGGAGAAGAAUAUUUCUGUGCCCCAAGGUCAACACACAUGCCCAGUCCUGGGUCAGUCCCCUGCUGCAGUGGUGUUAUCACACCGGAAAGCCUCUUCACCUGGAGGUACAGAGGGAGAGGAAGCACAAGCCUGGCUGCUGUGGCUCAGCCAUCCACUCAGCCUACGAGUCAGAGACAGUGGGUGUCCCGGGAAGCAGGGGUACAGUGAGUGUGUGUGUAUGUACAGGGCUCUUGCGGUCGCACUAGUGUGGAAUUCUCGGGUGUCAAGG
B9: ENSMUSG00000043670.69|Diras1 (ssRNA)
RNA: GGGAGUUCUACAGUCCGACGAUCGCUUCGAUAUCCGCAUGCUACCAUUCUAUCUGCACCCCACAACCACACACUGGAGGUUUGAUCCCUGUGGAUCUGAAAACAGGGACCUGGCUAAGGAACUGCUCAUCCCAGUCAGGCCCAGAGAGGUUACCUUGCCUCUCCAUCUCUGUCCCUGUGUGCCCAGCCAUGCCCACUGUCCCUGUCCCUCACAUUCUAUCACUGUGACCUCUGGGGAGUGCCCAUUGACCUCAUCUUCCUUCACUAAUAUCUUAUUUCUUUCACCUGAUCCUGUCCUUUCCCCCUCUUGCGGUCGCACUAGUGUGGAAUUCUCGGGUGUCAAGG

Over roughly 9,900 sequences, “r (bound/input frequency ratio)” has its median near 0.7; the highest 2% begin near 6.5. The list comes from a sample in which the highest values are over-represented; it also holds similar and randomly drawn sequences.

The assay deals with TDP-43 (Homo sapiens, UniProt Q13148 1-414). Kind of assay: RNA Bind-n-Seq with designed 260-mer pool; 25 mM Tris-HCl, 150 mM KCl, 3 mM MgCl2, BSA (printed 500 mg/mL), 20 units/mL SUPERase IN; pH not stated; 500 nM RNA pool, 1 h, 4 C; TDP-43 5, 50, 500 nM; high values mean tight binding. As to conditions: protein: recombinant; tags: SBP (GST cleaved off with PreScission; pGEX-GST-SBP). The method in brief: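 Streptavidin beads captured recombinant SBP-tagged TDP-43 at 5, 50 or 500 nM, and the beads were incubated for 1 h at 4 °C with 500 nM of an in vitro-transcribed pool of 260-nt 3′ UTR oligos in 25 mM Tris-HCl, 150 mM KCl, 3 mM MgCl2, BSA and SUPERase IN. After washing, bound RNA was eluted with biotin, reverse transcribed, PCR-amplified and sequenced. Binding is reported as R, the mapped-read-normalized abundance of each oligo in the bound sample divided by its abundance in the input. Two independent protein batches served as duplicates.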
Sequence of TDP-43 (Q13148 whole entry): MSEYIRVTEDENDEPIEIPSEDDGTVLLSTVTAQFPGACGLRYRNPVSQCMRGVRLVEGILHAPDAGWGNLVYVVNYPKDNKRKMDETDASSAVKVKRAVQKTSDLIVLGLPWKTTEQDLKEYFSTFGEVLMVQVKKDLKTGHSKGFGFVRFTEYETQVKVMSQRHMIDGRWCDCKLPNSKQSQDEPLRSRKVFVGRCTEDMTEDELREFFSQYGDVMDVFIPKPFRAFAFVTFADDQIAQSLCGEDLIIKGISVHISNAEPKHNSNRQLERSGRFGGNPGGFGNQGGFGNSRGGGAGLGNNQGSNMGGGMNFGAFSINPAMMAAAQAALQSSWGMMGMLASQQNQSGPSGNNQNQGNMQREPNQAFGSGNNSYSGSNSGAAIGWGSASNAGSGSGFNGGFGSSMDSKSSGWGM
For the molecule B1, the binding signal is 0.746 R (bound/input frequency ratio).
In the case of B2 it was 12.1 R (bound/input frequency ratio); in that of B3, 6.36 R (bound/input frequency ratio); in that of B4, 5.15 R (bound/input frequency ratio).
To B5 belongs 9.68 R (bound/input frequency ratio).
To B6 belongs 0.205 R (bound/input frequency ratio).
Regarding B7, the binding signal is 0.13 R (bound/input frequency ratio).
To B8 belongs 2.21 R (bound/input frequency ratio).
Consider B9, for which the binding signal is 2.12 R (bound/input frequency ratio).

These data come from PMC12864922, “TDP-43 directly inhibits mRNA accumulation in neurites through modulation of mRNA stability”.
